A selection: hits, their analogues and other compounds. The true share with any hit is near 10%.
G9a inh – qHTS Assay for Inhibitors of Histone Lysine Methyltransferase G9a; G9a H3K9 monomethylation, AlphaScreen, 2 h; Potency, µM (highest dose often 102 µM), inactives show top-dose activity, negative = inhibition, hits mostly inhibitors; actives 8.8% (n = 350,000); AID 504332, 2011; also: % is scaled to controls: 0 for no effect and ±100 for the full control effect; nearly all actives have a fitted effect of over 75% in size
Target sequence (Q96KQ7 913-1193 limits assumed): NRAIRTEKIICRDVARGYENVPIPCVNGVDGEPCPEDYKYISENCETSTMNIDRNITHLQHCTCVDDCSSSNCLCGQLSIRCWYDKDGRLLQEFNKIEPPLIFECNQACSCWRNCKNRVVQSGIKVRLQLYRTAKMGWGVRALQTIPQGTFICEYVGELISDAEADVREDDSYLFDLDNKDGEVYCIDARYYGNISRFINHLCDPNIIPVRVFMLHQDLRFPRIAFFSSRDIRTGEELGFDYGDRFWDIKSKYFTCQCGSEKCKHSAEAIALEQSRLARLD
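Compounds were preincubated with 20 nM G9a for 15 min, after which biotinylated H3K9 peptide (500 nM) and SAM (20 uM) started a 2 h room-temperature reaction. Monomethylated product was quantified by antibody-based AlphaScreen chemiluminescence.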
JMJD2A Tudor inh – qHTS Assay for Inhibitors of JMJD2A-Tudor Domain | Lysine-specific demethylase 4A (Homo sapiens), O75164 | AlphaScreen JMJD2A-Tudor / H3K4me3 peptide binding | Potency, µM (top dose mostly 114 µM), inactives show at the highest dose activity change, negative = inhibition, most hits filed as inhibitors | actives 4.4% (n = 390,000); also: % is scaled to controls: 0 for no effect and ±100 for the full control effect; nearly all actives have a fitted effect of over 50% in size
GLS inhibitor – qHTS for Inhibitors of Glutaminase (GLS); Glutaminase kidney isoform, mitochondrial (Homo sapiens), O94925; GLS enzymatic activity, qHTS titration; Potency, µM (top dose mostly 45.5 µM), without a hit: at the highest dose activity change, negative = inhibition, most hits filed as inhibitors; actives 0.21% (n = 410,000); AID 624170, 2012; also: % is scaled to controls: 0 for no effect and ±100 for the full control effect
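Read-out is an Amplex red fluorescence increase coupled through glutamate oxidase and HRP, measured before and after 30 min room-temperature incubation. hKGA is in 45 mM KH2PO4 (pH 8.2) with 0.02% Tween-20; glutamine added as 1mM solution.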
BAZ2B inh – qHTS Assay for Inhibitors of BAZ2B. AlphaScreen BAZ2B-H3K14Ac peptide displacement. Potency, µM (highest dose often 114 µM), for the others: at the highest dose activity change, negative = inhibition, most hits filed as inhibitors. actives 4.4% (n = 360,000); also: % is scaled to controls: 0 for no effect and ±100 for the full control effect; nearly all actives have a fitted effect of over 60% in size
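Multi-concentration screen (max 110 uM) measuring displacement of acetylated histone H3 peptide from BAZ2B by AlphaScreen, using 50 nM protein, 50 nM peptide and 10 ug/mL streptavidin donor plus Ni-chelate acceptor beads.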
HP1b binding inh – HTS for Inhibitors of HP1-beta Chromodomain Interactions with Methylated Histone Tails; AlphaScreen HP1-beta / biotin-H3K9me3 peptide binding; Potency, µM (doses to about 114 µM), inactives show at the highest dose activity change, negative = inhibition, hits mostly inhibitors; actives 0.56% (n = 390,000); AID 540317, 2011; also: nearly all actives have a fitted effect of over 70% in size
Target sequence (P83916 whole entry, looked up): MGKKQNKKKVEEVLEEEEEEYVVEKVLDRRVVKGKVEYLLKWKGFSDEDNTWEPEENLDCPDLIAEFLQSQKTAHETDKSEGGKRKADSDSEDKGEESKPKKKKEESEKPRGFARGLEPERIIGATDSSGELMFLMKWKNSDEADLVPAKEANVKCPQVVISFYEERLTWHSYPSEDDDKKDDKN
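Compound inhibition of the preformed complex between 50 nM HP1-beta and 50 nM biotinylated H3K9me3 peptide was read by AlphaScreen. Buffer was PBS pH 7.4 with 0.01% Tween-20. Incubations ran 30 min at room temperature, with 10 ug/mL donor/acceptor beads.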
Numbers without * were called inactive; ? = inconclusive; . = not tested or not shown; [ ] = remark or other dose. Calls follow the shape of the dose curve; as a rule, active = well fitted curve in the direction sought with a large enough effect; inconclusive = small, poorly fitted or top-dose-only effect, or another doubt; inactive = no such curve, though single readings can be large; an effect the other way counts as inactive or inconclusive. Potency is read from the fitted curve at half-maximal effect.

SMILES	G9a inh	JMJD2A Tudor inh	GLS inhibitor	BAZ2B inh	HP1b binding inh
Cc1nc(CC(=O)NNS(=O)(=O)c2ccc3ccccc3c2)cs1	-4%[59 µM]	-4%	9%	-37%	29%
CCCN1CCN(C(=S)Nc2ccc([N+](=O)[O-])cc2)CC1	28µM*	-28%	29%	2%	-22%
COC(=O)/C(C#N)=C/c1c(N2CCN(c3ccccc3)CC2)nc2ccccn2c1=O	79µM*	?	9%	?	-20%
CC1CCN(C(=O)CSc2nc3ccccc3nc2Cc2ccccc2)CC1	18%[59 µM]	22%	-4%	23%	53%[57 µM]
CC(C)c1nnc(NC(=O)CCS(=O)(=O)c2nc(-c3cccs3)cc(C(F)(F)F)n2)s1	1.8µM*	-23%	9%	89µM*	30%
Cc1ccc(CN(Cc2ccco2)c2cnc(S(C)(=O)=O)nc2C(=O)Nc2ccccc2Br)o1	-51%[59 µM]	?	1%	-18%	41%
COc1ccc(CNC(=O)c2ccc(SC)cc2OC)cc1	16%[59 µM]	5%	-1%	-5%	35%
COc1cc(Cl)c(C)cc1NC(=O)Cn1cnc2sc(C)c(S(=O)(=O)N3CCCCC3)c2c1=O	-24%[59 µM]	-21%	-2%	-12%	30%
c1ccc(Cn2nnc3c(N4CCCC4)ncnc32)cc1	9%	-10%	-9%	8%	11%
COCCCNC(=S)NC1CC2CCCC(C1)N2Cc1cccs1 (stereo unspecified)	-4%	-4%	9%	-18%	31%
Clc1ccc(CN2CCN(/N=C/c3ccco3)CC2)cc1	50µM*	?	-14%	?	?
Cc1ccccc1CNC(=O)CCCn1c(=O)c2cccn2c2ccccc21	10%[59 µM]	-12%	9%	15%	60%
CC(=O)NNc1cc(N2CCOCC2)nc(N2CCOCC2)n1	45µM*	-30%	1%	5%	27%
COc1cc(/C=N/NC(N)=O)ccc1OCC(=O)N1C(C)CCCC1C (stereo unspecified)	17%	-6%[57.1 µM]	-11%	-7%	7%
Cc1cc(NC(=O)CN2C(=O)/C(=C/c3ccc(C(C)C)cc3)SC2=S)no1	.	.	6%	.	.
COc1ccc(CN(C(=O)c2ccc(-c3ccccc3)[nH]2)C(C(=O)NCC2CCCO2)c2ccc(C)o2)cc1 (stereo unspecified)	-11%[0.501 µM]	?	11%	45µM*	-18%
C/C(=N\Nc1ccc(S(=O)(=O)N2CCOCC2)cc1[N+](=O)[O-])C(C)C	?	45µM*	-3%	.	?
N#CC1=C(N)SC(N)=C(C#N)C1c1ccc([N+](=O)[O-])cc1	8.9µM*	56µM*	-29%	-37%	-37%
COc1ccccc1NS(=O)(=O)c1cc(NC(=O)Nc2cccc(C)c2)ccc1N1CCCCC1	25µM*	-24%	8%	-3%	?
COc1ccc(NC(C)=O)cc1S(=O)(=O)Nc1ccccc1C(=O)NCCc1ccccc1	3%	-3%	15%	-25%	9%
Cc1cc(C)nc(NC(=O)c2ccc(COc3ccccc3Cl)cc2)c1	-6%	20%	-3%	6%	71%
CCC(=O)Nc1nc(C)c(-c2csc(Nc3ccc(C(=O)O)cc3)n2)s1	50µM*	-24%	?	-16%	21%
CCCN1C(C(=O)c2ccccc2)=C(OC(=O)COc2ccccc2)c2ccccc2S1(=O)=O	8.9µM*	?	12%	-26%	-13%
CCN(CCCNC(=O)CCNC(=O)Cn1cnc2ccccc2c1=O)c1cccc(C)c1	?	-9%	65%	-34%	18%
O=C(CSc1ccccn1)N1CCN(c2cccc(Cl)c2)CC1	2.8µM*	79µM*	-5%	-20%	-1%
CC(=O)Nc1ccc(S(=O)(=O)N2CCC(N3CCCCC3)CC2)cc1	-3%	-7%	0%	-5%	32%[57 µM]
CCn1c(SCC(=O)Nc2ccc(N3CCOCC3)c(Cl)c2)nnc1-c1ccc(N)cc1	45µM*	?	5%	-1%	43%
CCN1C2=C(C(=O)CCC2)C(c2ccc(O)cc2)C2=C1CCCC2=O	20µM*	-1%	45%	5%	27%
